Common to all, as to experiment: NCI-60 one-dose screen, 48 h (100 = growth as untreated, 0 = no growth, -100 = all killed)
Holding throughout (conditions): 10 µM

Assay [1] concerns DU-145 prostate.
The test system of assay [2] is K-562 leukemia.
Assay [3] relates to MALME-3M melanoma.
Assay [4] has as its system MDA-MB-231 breast.
The test system of assay [5] is RXF 393 renal.
Assay [6] relates to SF-268 CNS.
Assay [7] relates to SF-295 CNS.
The subject of assay [8] is SF-539 CNS.
For assay [9], the system named is UACC-257 melanoma.
The test system of assay [10] is M14 melanoma.
Assay [11] has as its system HCT-15 colon.
Assay [12] concerns HT29 colon.
The test system of assay [13] is SNB-75 CNS.
For assay [14], the system named is SNB-19 CNS.
The test system of assay [15] is U251 CNS.
In assay [16] the test system is PC-3 prostate.
Assay [17] concerns SK-MEL-5 melanoma.
Assay [18] concerns UACC-62 melanoma.
For assay [19], the system named is LOX IMVI melanoma.
Assay [20] has as its system SK-MEL-28 melanoma.

This is part of a sample that, as a whole, favours compounds with a hit. Of some 83,000 tested, about 20% had one in any assay.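 Treatment: one concentration, 48 hours, 96-well format. Scoring: percent growth, with anything below 10 considered active.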 Unmarked numbers belong to inactive results. The source made the active and inactive calls.

8 compounds from PubChem BioAssay (NCI) can be followed below.

Regarding `CCCCCCCCCCCCCCCC(=O)N1CCN(C)CC1`, the growth in assay [1] was 87.2%; in assay [2], 15.9%; in [3], 90.3%; in assay [4], 54.7%; in assay [5], 77%; in [6], 73.7%. Moreover, the growth is 83.7% in assay [7]; 73.9% in [8]; 91.8% in assay [9]; 80.2% in [10]; 73.2% in assay [11]; 51.1% in assay [12]. The growth in [13] is 88.8%; in [14] it was 105%; in assay [15] it was 78.7%; in [16], 68.8%; in assay [17], 81.7%; in assay [18], 88.8%. In addition, the growth in assay [19] is -38.1% (active); in [20], 88.7%.

As for `COc1cccc2c1O/C(=C\c1ncc([N+](=O)[O-])n1C)C2=O`, the growth in assay [1] is -11.9% (active); in assay [2] it was 0.449% (active); in assay [3], -53% (active); in assay [4], -19.6% (active); in [5], -66.2% (active); in assay [6] it was -31.3% (active). Also, the growth in [7] was -10.4% (active); in [8], -53% (active); in assay [9], -50.5% (active); in assay [10] it was -61.8% (active); in assay [11], 5.88% (active); in [12], -20.7% (active). Also, the growth in assay [13] is 39.2%; in [14], -2.3% (active); in assay [15] it was -11.7% (active); in assay [16], -21.2% (active); in assay [17] it was -92.4% (active); in assay [18], -77.7% (active). Also, the growth in assay [19] was -58.8% (active); in assay [20], -25.4% (active).

As for `COc1ccc(-n2nnc3c(sc4ccccc43)c2=O)cc1`, the growth in assay [1] was 60.2%; in [2] it was 91.5%; in assay [3], 80.6%; in [4] it was 53.8%; in [5] it was 45%; in [6], 53.1%. Moreover, the growth in [7] is 42.3%; in assay [8] it was 54.7%; in [9], 80.8%; in assay [10] it was 86.5%; in assay [11] it was 102%; in assay [12], 43.8%. For the same compound, the growth in assay [13] is -9.25% (active); in assay [14], 33.7%; in assay [15], 18.9%; in assay [16], 73%; in assay [17], 74.5%; in [18], 93.9%. Besides, the growth in assay [19] was 74.4%; in assay [20], 82.8%.

Turning to `CCCOCC(O)CNCCN` (stereo not given), the growth in assay [1] is 127%; in assay [2] it was 99.3%; in assay [3] it was 106%; in assay [4], 97.5%; in [5], 110%; in [6], 113%. Besides, the growth is 94.2% in [7]; 93.2% in assay [8]; 95.9% in assay [9]; 109% in assay [10]; 98.2% in assay [11]; 102% in assay [12]. Further, the growth was 93.4% in [13]; 102% in assay [14]; 95.5% in assay [15]; 83.4% in [16]; 106% in [17]; 101% in assay [18]. The growth in assay [19] is 104%; in [20] it was 110%.

With `Cc1nn2c(/C=C3/C(=O)Nc4ccc(Cl)cc43)c(-c3ccccc3)nc2s1`, the growth in assay [1] is 31.9%; in assay [2] it was 56.7%; in assay [3] it was -2.37% (active); in assay [4], 8.13% (active); in assay [5] it was 7.51% (active); in assay [6] it was 30.4%. Moreover, the growth was 70.1% in assay [7]; 38.1% in [8]; 62.3% in assay [9]; 55.4% in assay [10]; 57.1% in [11]; 35.1% in assay [12]. Also, the growth in assay [13] is -35.4% (active); in assay [14], 82.4%; in [15], 34.8%; in assay [16], 32.3%; in assay [17] it was 26.3%; in [18], 39.3%. The growth in assay [19] is 45.3%; in [20], 29.2%.

As to `COc1ccc(-c2nnc(N3CCN(C(=O)CN4CCN(c5ccc(Cl)cc5)CC4)CC3)nc2-c2ccc(OC)cc2)cc1`, the growth in [1] was 80.2%; in assay [2], 32%; in assay [3] it was 80.8%; in [4] it was 78.7%; in assay [5] it was 53.6%; in [6], 69%. For the same compound, the growth in [7] was 45.2%; in assay [8], 82.2%; in assay [9] it was 70.2%; in assay [10], 71.4%; in assay [11] it was 76.8%; in [12] it was 37.3%. The growth was 81.4% in assay [13]; 94.7% in [14]; 80.3% in [15]; 25.6% in assay [16]; 51% in assay [17]; 58.8% in [18]. The growth in [19] is 75.9%; in assay [20], 86.7%.

`CCOc1ccc(-n2cc(-c3ccc(N(C)C)cc3)[n+]3c2CCCCC3)cc1`: the growth in assay [1] is 25.7%; in [2], 9.14% (active); in assay [3], 2.39% (active); in assay [4], 19.4%; in assay [5] it was 39.7%; in assay [6] it was 29.1%. Further, the growth was -14.7% (active) in [7]; 26.6% in assay [8]; -12.6% (active) in [9]; 10.4% in assay [10]; 75.8% in assay [11]; 9.2% (active) in [12]. For the same compound, the growth was 18.4% in [13]; 20.3% in [14]; 8.21% (active) in assay [15]; 4.48% (active) in assay [16]; -92.4% (active) in assay [17]; 20.4% in [18]. Moreover, the growth in assay [19] is 12.7%; in assay [20] it was 51.2%.

`CCOC(=O)Nc1ccc2c(c1)C(=O)N(CCOC)c1ccccc1O2`: the growth in [1] is 43.8%; in [2], 20.3%; in assay [3], 61.2%; in [4], 62.3%; in assay [5], 56%; in assay [6] it was 56.9%. Also, the growth in [7] was 28.8%; in assay [8] it was 30.3%; in [9] it was 61.7%; in [10] it was 19.8%; in assay [11], 26.1%; in assay [12], 8.18% (active). The growth in assay [13] is 31.9%; in assay [14] it was 54.5%; in assay [15] it was 39.3%; in assay [16] it was 38.4%; in assay [17] it was 12.3%; in assay [18], 30.6%. Besides, the growth in [19] was 38.7%; in [20] it was 62.9%.
